Most compounds without a hit are left out; they make up all but 6.6% or so of the library.
TGFb SMAD3 inh = blocks TGF-b signaling; 1.2% of 410,000 active; HepG2 CAGA-GFP TGF-b/SMAD3 reporter, GFP fluorescence, 18 h; TGF-beta stimulated, 500 pg/mL final; Potency, µM (highest dose often 46.1 µM), actives largely listed as inhibitors; note: nearly all actives have a fitted effect of over 65% in size
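Using HEPG2 CAGA-GFP reporter cells at 1000 cells/well, we pinned test compounds, stimulated with recombinant TGF-beta (500 pg/mL final) and measured total well GFP after 18 h.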
HT1080-NT tox = kills 2HG-producing HT-1080-NT fibrosarcoma cells. 1.6% of 360,000 active. HT-1080-NT fibrosarcoma viability, CellTiter-Glo ATP luminescence, 48 h. AID 686970. Potency, µM (doses to about 46.1 µM), usual class: cytotoxic;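 note: NT is the 2HG producing partner of a matched IDH1 knockdown line; nearly all actives have a fitted effect of over 55% in size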
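Viability of the 2HG-overproducing fibrosarcoma line after 48 hours of compound exposure at 37 degrees C was determined by luminescence with CellTiter-Glo, and concentration-effect curves were then fitted and categorized.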
HepG2 viability = HepG2 cytotoxicity, counter-screen for TGF-b inhibitors | HepG2 CAGA-GFP viability, ATP luminescence, 18 h | Potency, µM (series often up to 46.1 µM), usual class: cytotoxic | 0.76% of 410,000 active
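CellTiter-Glo luminescence gave cytotoxicity after 18 hours at 37 degrees C. The cells were HepG2 CAGA-GFP in 1% FBS DMEM, stimulated with 500 pg/mL TGF-beta after compound addition. %Activity was normalised to no-cell wells (complete cell-killing) and DMSO (no toxicity), and curves were fitted and classified.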
HT1080 IDH1KD tx = HT-1080 IDH1 knockdown cell toxicity (counter line) | HT-1080 IDH1 knockdown viability, ATP luminescence, 48 h | 2% of 360,000 active | AID 686971 | Potency, µM (top dose mostly 46.1 µM), usual class: cytotoxic
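After a 2 h attachment period, IDH1KD HT-1080 cells took pin-transferred compound for 48 h at 37 °C; ATP-based luminescence after 10 min room-temperature reagent incubation reported viability.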
KB-V1 MDR tox = KB-V1 MDR subline cytotoxicity; KB-V1 MDR cells viability, CellTiter-Glo, 72 h; Potency, µM (top dose mostly 46.1 µM), usual class: cytotoxic; 3.4% of 400,000 active; AID 1347076; note: nearly all actives have a fitted effect of over 60% in size
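KB-V1 MDR subline cells in DMEM (phenol-red free, 10% FBS) exposed to compounds in qHTS concentration series for 72 h at 37 degrees C. Viability read by CellTiter-Glo luminescence; concentration-effect curves fitted after normalization and correction.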
KB-3-1 cytotox = KB-3-1 parental cell cytotoxicity; 1.4% of 400,000 active; KB-3-1 viability, CellTiter-Glo ATP luminescence, 72 h; Potency, µM (highest dose often 46.1 µM), most hits filed as cytotoxic; AID 1347075; note: nearly all actives have a fitted effect of over 60% in size
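Cells are dispensed, compounds pinned in, plates held at 37 °C for 72 h, then CellTiter-Glo is added and luminescence read after 10 minutes. Cell line: parental KB-3-1 in phenol-red-free DMEM, 10% FBS.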
Large screens that a line does not name were inactive. Calls come from the whole dose curve; as a rule, active = well fitted curve in the direction sought with a large enough effect; inconclusive = small, poorly fitted or top-dose-only effect, or another doubt; inactive = no such curve, though single readings can be large; an effect the other way counts as inactive or inconclusive.

C=CCNc1nc(Nc2ccc(OC)c(OC)c2)c2sc(-c3ccccc3)cc2n1	HT1080-NT tox 5.2µM, HT1080 IDH1KD tx 5.8µM, KB-V1 MDR tox inconclusive, KB-3-1 cytotox 2.1µM
CC[C@]12c3[nH]c4cc(CCC(=O)N(C)C)ccc4c3CCN1C(=O)[C@@H](CC(=O)NC/C=C(\C)CCC=C(C)C)C[C@@H]2C(=O)N1CCN(C(=O)C2CC2)CC1	TGFb SMAD3 inh inconclusive
CCC(=O)N1c2ccc(S(=O)(=O)NCc3ccc(F)cc3)cc2CC1C (centres undefined)	KB-3-1 cytotox inconclusive (no result: HT1080-NT tox, HT1080 IDH1KD tx)
COc1cccc(NC(=O)Cn2c(=O)n(-c3cccc(OC)c3)c(=O)c3sc4ccccc4c32)c1	none (no result: HT1080-NT tox, HT1080 IDH1KD tx)
O=C(CNCC1CCCO1)Nc1ccc(N2CCCCCC2)cc1 (centres undefined)	KB-V1 MDR tox 21µM
Cc1nc(N2CCCCC2)sc1C(=O)c1ccc(SCCO)c([N+](=O)[O-])c1	KB-V1 MDR tox 15µM
CN(C(=O)CSC1=Nc2ccccc2C2=NC(c3ccccc3)C(=O)N12)C1CCCCC1 (centres undefined)	KB-V1 MDR tox 5.2µM
C=CCNc1nc(NCc2ccc(N(C)C)cc2)c2sc(-c3ccccc3)cc2n1	TGFb SMAD3 inh inconclusive, HT1080-NT tox inconclusive, HepG2 viability 13µM, HT1080 IDH1KD tx inconclusive, KB-3-1 cytotox inconclusive
Cc1ccc(NC(=O)c2c(C)oc3ccc(O)c(CN4CCCCCC4)c23)c(C)c1	TGFb SMAD3 inh inconclusive (no result: HT1080-NT tox, HT1080 IDH1KD tx, KB-V1 MDR tox, KB-3-1 cytotox)
Cc1ccc(C)c(N(CC(=O)NC2CCCC2)C(=O)c2oc(C(C)(C)C)cc2C)c1	TGFb SMAD3 inh inconclusive, HT1080-NT tox inconclusive, HepG2 viability 22µM, HT1080 IDH1KD tx inconclusive, KB-V1 MDR tox inconclusive, KB-3-1 cytotox inconclusive
Cc1c(/C=N\NC(=O)c2csc3ccccc23)cnn1C	HT1080 IDH1KD tx inconclusive, KB-V1 MDR tox inconclusive, KB-3-1 cytotox inconclusive
Cc1nc(NC(=S)NC(=O)c2ccccc2)sc1C	none
COc1ccccc1-c1cc(NC=O)c2ncc(-c3ccc(S(C)(=O)=O)cc3)n2c1	KB-V1 MDR tox 16µM, KB-3-1 cytotox 13µM
COc1ccc(-c2cc(-c3cc(C)ccc3O)[nH]n2)cc1	TGFb SMAD3 inh inconclusive, HT1080-NT tox 3.7µM, HT1080 IDH1KD tx inconclusive, KB-V1 MDR tox inconclusive, KB-3-1 cytotox inconclusive
Cn1c(-c2c(N)n(CCc3ccccc3)c3nc4ccccc4nc23)nc2ccccc21	HT1080 IDH1KD tx inconclusive, KB-V1 MDR tox 15µM, KB-3-1 cytotox inconclusive
Cc1ccc2nc(N/N=C/c3ccco3)cc(C)c2c1	TGFb SMAD3 inh inconclusive, HepG2 viability 11µM, KB-V1 MDR tox inconclusive
Cc1ccc(-c2noc(CCC(=O)Nc3ccc(F)cc3Cl)n2)cc1	none (no result: HT1080-NT tox, HT1080 IDH1KD tx, KB-V1 MDR tox, KB-3-1 cytotox)
O=C(C(=Cc1ccccc1)CN1CCCCC1)c1ccccc1	TGFb SMAD3 inh inconclusive, HT1080-NT tox inconclusive, HT1080 IDH1KD tx 4.6µM, KB-V1 MDR tox inconclusive, KB-3-1 cytotox 5.2µM
O=C(NCCc1ccccc1)C1(c2cccs2)CCOCC1	none (no result: HT1080-NT tox, HT1080 IDH1KD tx)
O=C(COc1ccc(Cl)cc1Cl)N(c1ccccn1)C1CCCCC1	KB-3-1 cytotox inconclusive
Cc1ccc(C)c(CSc2nnc(-c3cccs3)n2Cc2ccco2)c1	HT1080-NT tox inconclusive, HT1080 IDH1KD tx inconclusive, KB-V1 MDR tox 18.4µM
CC(C)(C)OC(=O)NCCc1nnc(SCc2ccccc2Cl)o1	none
O=C(Nc1ccc(S(=O)(=O)N2CCCC2)cc1)c1cnccn1	none
O=C(NC(=S)Nc1ccccc1[N+](=O)[O-])c1ccccc1Cl	KB-V1 MDR tox inconclusive, KB-3-1 cytotox 13µM
O=C(NC(c1ccccc1)c1ccccc1)C1(c2cccs2)CCOCC1	KB-V1 MDR tox 5.2µM
CCCCC(=O)NC(c1ccc(OC)c(OC)c1)c1c(O)ccc2ccccc12 (centres undefined)	TGFb SMAD3 inh inconclusive, KB-V1 MDR tox 15µM
Cc1n[nH]c(C)c1CCCOc1ccccc1	none

Screening results as filed in PubChem.
